“And” between values parts separate entries of the source, which are not always exact repeats. Equal values may be shown once. Inconclusive results are not listed. The source made the active and inactive calls. Unless noted, the call rests on the fitted dose curve; in most records, active means well fitted curve in the direction sought with a large enough effect; inconclusive means small, poorly fitted or top-dose-only effect, or another doubt; inactive means no such curve, though single readings can be large; an effect the other way counts as inactive or inconclusive.
Tests used:
[1] = AP1 Signaling Pathway (AID 357; active means well fitted curve in either direction with a large enough effect, not every such curve was filed as active;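 further: ME-180 reporter cells stimulated with EGF at its EC50 level; on the % scale 0 is the no-effect control and ±100 the full control effect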); conditions: ME-180 AP-1-bla reporter, EGF-induced, beta-lactamase ratio, 5 h
Procedure, shortened: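 Beta-lactamase reporter under AP-1 response element, ME-180 background. Stimulus: EC50 EGF. Compound exposure 5 h, 37 °C. Detection: CCF4, 2.5 h RT, 460/530 nm. Values: AC50 from titration.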

[2] = molecular target: Cytochrome P450 1A2 (Homo sapiens) (UniProt P05177); assay: p450-cyp1a2 (AID 410; calls by dose curve; further: potency means the concentration at half of the fitted maximal effect;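 on activity change, negative = inhibition: -100% = full effect of reference inhibitor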); conditions: recombinant CYP1A2, luciferin-ME demethylation, luminescence; series mostly up to 57 µM
Procedure, shortened: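 Luminescent demethylation readout: Luciferin-ME (100uM, equal to Km) turned over by 20nM CYP1A2 for 60 min at room temperature after NADPH regeneration addition, following 10 min compound preincubation. Normalization used 57 uM furafylline as full inhibition.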

[3] = NFAT Signaling Pathway (AID 444; active means well fitted curve in either direction with a large enough effect, not every such curve was filed as active;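 further: carbachol stimulus at about its EC50 of 1 µM final; on the % scale 0 is the no-effect control and ±100 the full control effect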); conditions: Jurkat NFAT-bla M1, carbachol, beta-lactamase ratio, 5 h
Procedure, shortened: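 Jurkat cells carrying an NFAT-driven β-lactamase reporter and co-transfected muscarinic M1 receptor were treated with compound plus carbachol (1 uM final, an EC50 level) for 5 h at 37 °C. CCF4 loading followed for 1 h at RT; 460/530 nm ratio gave %activity.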

[4] = Stat Signaling Pathway (AID 446; active means well fitted curve in either direction with a large enough effect, not every such curve was filed as active;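 further: ME-180 cervical cancer cells given 40 pM IL-6 alongside compound; SIE-controlled beta-lactamase reporter measured as 460/530 nm FRET emission ratio; on the % scale 0 is the no-effect control and ±100 the full control effect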); conditions: ME-180 (cervical carcinoma) SIE beta-lactamase reporter, IL-6 stimulated, 5 h; at 7.69 µM (top of the series) unless noted
Procedure, shortened: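 FRET read-out (405 nm excitation, 460/530 nm emission) of a beta-lactamase reporter under a STAT-inducible element in ME-180 cervical carcinoma cells. Cells with compound receive 40 pM IL-6 for 5 h. Values are normalised to AC90 stimulation and AC90 JAK-inhibitor controls.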

[5] = molecular target: Glucocorticoid receptor (Homo sapiens) (UniProt P04150); assay: GR-GFP Redistribution (AID 450;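 active means compounds whose dose series gives a full or clear partial fitted curve of increased nuclear translocation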; further: potency means the concentration at half of the fitted maximal effect); conditions: U2OS GR-GFP nuclear translocation, laser cytometry, 2 h
[6] = molecular target: Glucocorticoid receptor (Homo sapiens) (UniProt P04150); assay: GR-EFC Redistribution (AID 451; calls by dose curve; further: potency means the concentration at half of the fitted maximal effect); conditions: CHO-K1 GR-EFC translocation, beta-gal luminescence, 2 h
Procedure, shortened: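 CHO-K1 cells stably expressing nuclear-localized β-gal enzyme acceptor and GR fused C-terminally to the enzyme donor fragment; ligand-driven nuclear translocation restores β-gal by complementation. Compounds titrated up to 46 uM final, 2 h at 37 °C; luminescence read.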

[7] = molecular target: Mitogen-activated protein kinase 10 (Mus musculus) (UniProt Q61831); assay: JNK3 AlphaScreen Assay (AID 530; active means well fitted curve in either direction with a large enough effect, not every such curve was filed as active;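 further: kinase came from lysate of stimulated human HepG2 cells; signal reports phosphorylation of biotinylated GST-cJun 1-79 at Ser73 with 10 µM ATP; on the % scale 0 is the no-effect control and ±100 the full control effect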); conditions: JNK3 lysate, c-Jun phosphorylation; series mostly up to 57.1 µM
Procedure, shortened: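 Phosphorylation of biotinylated GST-cJun(1-79) at Ser73 is measured by AlphaScreen proximity luminescence. Enzyme is JNK3 in HepG2 lysates activated with interleukin-1beta and tumor necrosis factor alpha; ATP is 10 uM final.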

[8] = molecular target: 3',5'-cyclic-AMP phosphodiesterase 4B (Homo sapiens) (UniProt Q07343); assay: qHTS Assay for Inhibitors of PDE-IV (AID 607; active means well fitted activation curve with a large enough effect in the main read-out, with a control signal flat, not every such curve was filed as active; further: % of control where 0% means no effect); conditions: HEK293 ACTOne CNG channel cells, membrane potential fluorescence; series mostly up to 22.9 µM
Procedure, shortened: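 Cell-based read-out of cAMP via a modified cyclic nucleotide-gated channel and membrane potential dye (535/590 nm) in HEK293 cells expressing PDE4 endogenously. Compounds tested up to 22.9 uM final; 100 uM RO 20-1724 reference.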

[9] = qHTS Assay for Lipid Storage Modulators (AID 1519; calls by dose curve); conditions: Drosophila S3 cells, BODIPY lipid droplet/cell ratio, laser cytometry, cells loaded with oleic acid
Procedure, shortened: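 Cells seeded at 5,000 per well were treated with compounds over a concentration series and loaded with oleic acid (400 uM, as added). Lipid droplet fluorescence (488 nm excitation, 500-530 nm channel) was read by laser-scanning cytometry and normalized to 20 uM Triacsin C.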

[10] = molecular target: ATP-dependent 6-phosphofructokinase (Trypanosoma brucei brucei) (UniProt O15648); assay: qHTS Assay to Find Inhibitors of T. brucei phosphofructokinase: hit validation (AID 492961); conditions: T. brucei PFK, ADP-Glo luminescence; series mostly up to 24.3 µM
Procedure, shortened: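 PFK 1.25 nM, F6P 0.5 mM, ATP 0.1 mM, MgCl2 5 mM, 0.1 M TEA pH 8.0, Tween20 0.01%, BSA 0.1%; 45 min RT. ADP-Glo two-step detection, luminescence. qHTS titration; curve fitting with curve-class categorization.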

[11] = molecular target: Ubiquitin carboxyl-terminal hydrolase 1 (Homo sapiens) (UniProt O94782); assay: Inhibitors of USP1/UAF1: Pilot qHTS (AID 504865); conditions: purified USP1/UAF1, Ub-rhodamine cleavage fluorescence; series mostly up to 54.9 µM;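 further: rhodamine fluorescence freed from ubiquitin-rhodamine substrate followed over time; top concentration of the series differs between compounds; on the % scale 0 is the no-effect control and ±100 the full control effect; nearly all actives have a fitted effect of over 35% in size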
Procedure, shortened: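 Enzyme-free wells gave the negative control, while test wells held 1nM USP1/UAF1 preincubated with compound for 15 min at room temperature. Ub-Rho at 150nM final started the reaction, and fluorescence at 480/540 nm was recorded kinetically.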

[12] = molecular target: Luciferin 4-monooxygenase (Photinus pyralis) (UniProt P08659); assay: Biochemical firefly luciferase enzyme assay for NPC (AID 624030);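 further: purified P. pyralis luciferase at 10 nM with luciferin and ATP substrate; 0% = DMSO and -100% = full luciferase inhibition by PTC124 control; nearly all actives have a fitted effect of over 70% in size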; conditions: purified P. pyralis luciferase, luminescence, 5 min; series mostly up to 58.6 µM
Procedure, shortened: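 Counter-screen for direct inhibition of the luciferase enzyme by approved-drug library compounds, run at 10 nM enzyme in 50 mM Tris acetate (final). Luminescence was read within 5 min of enzyme-buffer addition and normalized to PTC124 versus DMSO (0%).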

[13] = qHTS profiling for inhibitors of Plasmodium falciparum proliferation (AID 504749);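 further: 0% = DMSO vehicle and full inhibition = artemisinin control; nearly all actives have a fitted effect of over 60% in size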; conditions: P. falciparum in erythrocytes, SYBR Green DNA, 72 h, at 12.8 µM (top of the series)
Procedure, shortened: (§1)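 Quantitative HTS: compounds pinned into medium, infected erythrocytes added (0.3% parasitemia, 2.5% hematocrit), 72 h culture at 37 C under 5% CO2. Saponin/Triton lysis with SYBR Green I, overnight RT, then fluorescence read.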

CP238 = assay: as above; conditions: P. falciparum in erythrocytes, SYBR Green DNA, 72 h; series mostly up to 12.8 µM
Procedure, shortened: as §1

CP262 = assay: as above; conditions: P. falciparum in erythrocytes, SYBR Green DNA, 72 h; series mostly up to 12.8 µM
Procedure, shortened: as §1

CP325 = assay: as above; conditions: P. falciparum in erythrocytes, SYBR Green DNA, 72 h; series mostly up to 12.8 µM
Procedure, shortened: as §1

ECU = assay: as above; conditions: P. falciparum in erythrocytes, SYBR Green DNA, 72 h; series mostly up to 12.8 µM
Procedure, shortened: as §1

FAB9 = assay: as above; conditions: P. falciparum in erythrocytes, SYBR Green DNA, 72 h; series mostly up to 12.8 µM
Procedure, shortened: as §1

HB3 = assay: as above; conditions: P. falciparum in erythrocytes, SYBR Green DNA, 72 h; series mostly up to 12.8 µM
Procedure, shortened: as §1

JCK = assay: as above; conditions: P. falciparum in erythrocytes, SYBR Green DNA, 72 h; series mostly up to 12.8 µM
Procedure, shortened: as §1

[14] = measured here: cell count channel max response
[15] = measured here: lipid channel max response
[16] = at 7.69 µM (top of the series) unless noted

Chain of Glucocorticoid receptor (Homo sapiens) (P04150 whole entry, looked up, the tested form may be a part): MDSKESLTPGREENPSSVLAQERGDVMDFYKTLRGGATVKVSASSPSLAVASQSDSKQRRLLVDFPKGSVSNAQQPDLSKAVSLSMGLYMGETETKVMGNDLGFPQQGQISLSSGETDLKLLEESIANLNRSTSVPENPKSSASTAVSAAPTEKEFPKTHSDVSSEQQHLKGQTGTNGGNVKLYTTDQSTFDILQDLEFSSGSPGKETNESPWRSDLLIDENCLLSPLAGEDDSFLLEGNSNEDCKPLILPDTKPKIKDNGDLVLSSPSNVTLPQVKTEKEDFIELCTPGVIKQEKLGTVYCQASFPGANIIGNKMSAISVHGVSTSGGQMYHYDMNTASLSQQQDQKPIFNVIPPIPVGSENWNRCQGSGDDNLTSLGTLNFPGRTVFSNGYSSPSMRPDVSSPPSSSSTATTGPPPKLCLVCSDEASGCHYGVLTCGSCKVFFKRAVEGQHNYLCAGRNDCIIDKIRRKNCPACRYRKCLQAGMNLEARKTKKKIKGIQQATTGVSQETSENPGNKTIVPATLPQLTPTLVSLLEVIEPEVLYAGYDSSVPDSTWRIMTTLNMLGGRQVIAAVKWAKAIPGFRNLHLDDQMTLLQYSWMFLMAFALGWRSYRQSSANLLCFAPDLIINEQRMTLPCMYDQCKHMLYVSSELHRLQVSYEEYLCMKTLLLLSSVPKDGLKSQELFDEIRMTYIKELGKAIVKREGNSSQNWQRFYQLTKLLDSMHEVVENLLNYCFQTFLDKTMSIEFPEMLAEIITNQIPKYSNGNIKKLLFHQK
Chain of Cytochrome P450 1A2 (Homo sapiens) (P05177 whole entry, looked up): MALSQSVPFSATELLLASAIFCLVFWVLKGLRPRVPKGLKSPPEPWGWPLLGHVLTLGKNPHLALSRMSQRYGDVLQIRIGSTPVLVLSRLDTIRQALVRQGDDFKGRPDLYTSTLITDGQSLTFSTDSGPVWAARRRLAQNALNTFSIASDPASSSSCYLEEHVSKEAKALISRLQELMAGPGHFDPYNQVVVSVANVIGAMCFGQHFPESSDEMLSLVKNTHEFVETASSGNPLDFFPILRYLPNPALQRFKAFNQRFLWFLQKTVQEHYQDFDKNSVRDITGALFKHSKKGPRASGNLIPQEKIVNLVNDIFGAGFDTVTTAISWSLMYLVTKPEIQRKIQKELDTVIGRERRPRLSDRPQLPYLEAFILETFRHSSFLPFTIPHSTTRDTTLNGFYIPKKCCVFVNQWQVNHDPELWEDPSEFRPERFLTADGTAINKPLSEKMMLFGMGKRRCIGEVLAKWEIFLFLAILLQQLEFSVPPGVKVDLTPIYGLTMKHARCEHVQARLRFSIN
Chain of Ubiquitin carboxyl-terminal hydrolase 1 (Homo sapiens) (O94782 whole entry, looked up): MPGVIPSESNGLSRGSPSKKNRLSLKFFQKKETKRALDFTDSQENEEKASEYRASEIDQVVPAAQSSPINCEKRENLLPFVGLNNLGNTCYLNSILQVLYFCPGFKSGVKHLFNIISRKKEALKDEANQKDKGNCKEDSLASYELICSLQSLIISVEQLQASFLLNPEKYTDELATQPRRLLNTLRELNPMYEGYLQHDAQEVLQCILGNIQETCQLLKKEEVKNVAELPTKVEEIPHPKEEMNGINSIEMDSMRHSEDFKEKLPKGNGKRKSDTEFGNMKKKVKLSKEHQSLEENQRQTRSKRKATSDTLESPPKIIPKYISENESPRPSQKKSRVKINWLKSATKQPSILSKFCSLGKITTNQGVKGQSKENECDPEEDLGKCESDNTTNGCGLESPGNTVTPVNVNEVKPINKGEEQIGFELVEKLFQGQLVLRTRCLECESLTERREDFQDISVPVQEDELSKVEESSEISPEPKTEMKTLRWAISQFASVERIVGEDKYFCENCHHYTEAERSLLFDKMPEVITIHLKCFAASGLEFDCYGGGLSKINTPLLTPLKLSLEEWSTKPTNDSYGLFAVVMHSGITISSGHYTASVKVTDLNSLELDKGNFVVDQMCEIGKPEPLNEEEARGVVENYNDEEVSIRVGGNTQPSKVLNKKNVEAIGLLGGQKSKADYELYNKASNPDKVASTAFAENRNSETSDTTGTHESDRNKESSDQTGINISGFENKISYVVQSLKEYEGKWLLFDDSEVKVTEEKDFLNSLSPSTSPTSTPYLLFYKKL
Chain of 3',5'-cyclic-AMP phosphodiesterase 4B (Homo sapiens) (Q07343 whole entry, looked up): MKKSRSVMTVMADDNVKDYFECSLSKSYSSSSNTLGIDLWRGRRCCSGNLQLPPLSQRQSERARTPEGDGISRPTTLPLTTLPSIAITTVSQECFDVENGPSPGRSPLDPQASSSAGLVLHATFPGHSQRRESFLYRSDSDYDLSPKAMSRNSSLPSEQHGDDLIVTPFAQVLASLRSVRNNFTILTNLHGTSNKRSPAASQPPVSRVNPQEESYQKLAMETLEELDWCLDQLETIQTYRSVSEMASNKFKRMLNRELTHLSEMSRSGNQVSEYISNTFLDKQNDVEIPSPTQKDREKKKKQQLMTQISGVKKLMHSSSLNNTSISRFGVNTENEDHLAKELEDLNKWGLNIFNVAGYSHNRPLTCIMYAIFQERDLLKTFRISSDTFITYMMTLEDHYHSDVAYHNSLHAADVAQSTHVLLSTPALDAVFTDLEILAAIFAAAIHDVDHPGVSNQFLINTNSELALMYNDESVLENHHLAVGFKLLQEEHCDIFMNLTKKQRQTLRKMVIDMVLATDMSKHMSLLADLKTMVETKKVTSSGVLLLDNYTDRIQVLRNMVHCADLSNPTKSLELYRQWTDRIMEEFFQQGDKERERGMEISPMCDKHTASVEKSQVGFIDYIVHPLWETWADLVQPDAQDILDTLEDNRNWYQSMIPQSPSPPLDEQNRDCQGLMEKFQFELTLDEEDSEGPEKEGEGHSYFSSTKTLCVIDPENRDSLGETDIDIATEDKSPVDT
Chain of ATP-dependent 6-phosphofructokinase (Trypanosoma brucei brucei) (O15648 whole entry, looked up): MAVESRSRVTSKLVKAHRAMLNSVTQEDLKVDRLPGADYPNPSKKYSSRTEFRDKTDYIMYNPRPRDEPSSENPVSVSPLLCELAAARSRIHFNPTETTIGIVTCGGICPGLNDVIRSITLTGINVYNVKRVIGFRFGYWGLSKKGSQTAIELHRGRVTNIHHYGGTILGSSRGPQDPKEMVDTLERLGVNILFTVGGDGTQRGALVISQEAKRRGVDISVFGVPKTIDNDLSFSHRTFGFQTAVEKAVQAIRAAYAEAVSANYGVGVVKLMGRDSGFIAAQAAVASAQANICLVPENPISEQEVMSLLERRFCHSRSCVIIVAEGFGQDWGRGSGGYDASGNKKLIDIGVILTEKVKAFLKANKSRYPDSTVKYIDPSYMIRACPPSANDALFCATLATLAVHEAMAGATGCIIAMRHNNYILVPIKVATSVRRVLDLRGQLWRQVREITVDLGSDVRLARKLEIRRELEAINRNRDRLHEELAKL
Chain of Luciferin 4-monooxygenase (Photinus pyralis) (P08659 whole entry, looked up): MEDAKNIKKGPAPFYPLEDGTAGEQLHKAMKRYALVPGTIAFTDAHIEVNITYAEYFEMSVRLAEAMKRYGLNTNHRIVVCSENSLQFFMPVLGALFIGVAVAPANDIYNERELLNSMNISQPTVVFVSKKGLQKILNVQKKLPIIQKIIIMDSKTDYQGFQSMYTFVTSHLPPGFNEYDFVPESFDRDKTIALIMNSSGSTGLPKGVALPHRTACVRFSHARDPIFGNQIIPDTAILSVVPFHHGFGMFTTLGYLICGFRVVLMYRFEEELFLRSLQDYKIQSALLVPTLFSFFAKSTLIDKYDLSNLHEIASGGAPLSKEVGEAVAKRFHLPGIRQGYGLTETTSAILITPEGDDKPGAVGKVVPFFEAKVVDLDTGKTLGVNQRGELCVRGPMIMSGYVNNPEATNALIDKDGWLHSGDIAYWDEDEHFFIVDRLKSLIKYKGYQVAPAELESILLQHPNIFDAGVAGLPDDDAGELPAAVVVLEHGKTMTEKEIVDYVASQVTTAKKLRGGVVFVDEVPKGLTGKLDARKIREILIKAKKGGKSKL

C[C@@H](COc1ccccc1)N(CCCl)Cc1ccccc1
-6.85%: max response [9, 15]
inactive: activity change, negative = inhibition ([1]; at 17.2 µM (top of the series)) -0.257% | activity change, negative = inhibition ([1]; at 38 µM (top of the series)) 0.967% | activity change, negative = inhibition ([3]; at 17.2 µM (top of the series)) -10.8% | activity change, negative = inhibition ([3]; at 38 µM (top of the series)) -22.8% | activity, negative = inhibition [4] 1.89% [at 17.2 µM] | Potency [5] > 46 µM and > 20.6 µM | Potency [6] > 46 µM and > 20.6 µM | Potency [7] | Potency [8] | activity change, negative = inhibition ([9]; at 25.7 µM (top of the series)) 0.574%
-7.22%: max response [9, 14]
active: Potency [2] 12.6 µM

CCN1C(=O)N[C@@H](c2ccccc2)C1=O
-10.1%: max response [9, 14]
-9.51%: max response [9, 15]
inactive: activity change, negative = inhibition [1, 16] -1.74% [at 17.2 µM] | Potency [2] | activity change, negative = inhibition [3, 16] 1.96% [at 17.2 µM] | activity, negative = inhibition [4] -21.2% [at 17.2 µM] | Potency [5] > 20.6 µM | Potency [6] > 20.6 µM | Potency [7] | Potency [8] | activity change, negative = inhibition ([9]; at 25.7 µM (top of the series)) -2.13% | outcome [10] | Potency [11] | outcome [12] | activity, negative = inhibition ([13]; parasite line A) -3.65% | activity, negative = inhibition ([13]; parasite line B) 13.5% | Potency (CP238) | Potency (CP262) | Potency (CP325) | Potency (ECU) | Potency (FAB9) | Potency (HB3) | Potency (JCK)

CC1CC2C3CCC4=CC(=O)C=C[C@@]4(C)[C@]3(F)C(O)C[C@]2(C)[C@]1(O)C(=O)CO (some centres undefined)
inactive: activity change, negative = inhibition ([9]; at 57.5 µM (top of the series)) -0.857% and 2.9% | Potency [11]
23.5% and 9.45%: max response [9, 15]
20% and 4.4%: max response [9, 14]

NC(N)=NC[C@@H]1COC2(CCCCC2)O1
inactive: Potency [2] | activity change, negative = inhibition [3, 16] 18.5% [at 17.2 µM] | activity, negative = inhibition [4] 6.54% [at 17.2 µM] | Potency [5] > 20.6 µM | Potency [6] > 20.6 µM | Potency [7] | Potency [8] | activity change, negative = inhibition ([9]; at 25.7 µM (top of the series)) -0.418% | outcome [10] | Potency [11] | outcome [12] | activity, negative = inhibition ([13]; parasite line A) -12.1% | activity, negative = inhibition ([13]; parasite line B) -13% | Potency (CP238) | Potency (CP262) | Potency (CP325) | Potency (ECU) | Potency (FAB9) | Potency (HB3) | Potency (JCK)
-12.5%: max response [9, 14]
-12.6%: max response [9, 15]

C[C@@](N)(Cc1ccc(O)cc1)C(=O)O
inactive: activity change, negative = inhibition [1, 16] -8.05% [at 38 µM] and -6.78% [at 38 µM] | Potency [2] | activity change, negative = inhibition [3, 16] -13% [at 38 µM] and 8.58% [at 38 µM] | activity, negative = inhibition [4] 3.69% [at 38 µM] | Potency [5] > 46 µM | Potency [6] > 46 µM | Potency [7] | Potency [8] | activity change, negative = inhibition ([9]; at 57.5 µM (top of the series)) 1.23% | Potency [11]
18.3%: max response [9, 15]
15.7%: max response [9, 14]

Source: PubChem BioAssay (NCATS)
